Source: publication PMC7826789 (International Journal of Molecular Sciences, 2021)

Tests used:
Conditions in all cases: Compound Concentration (nM):1000
MET(Y1235D) = system: MET(Y1235D)
MET = system: MET
MINK = system: T1, MINK
T1 construct: gene MINK1

MKK7 = system: T2, MKK7
T2 construct: gene MAP2K7

MKNK1 = system: MKNK1
MKNK2 = system: MKNK2
MLCK = system: T3, MLCK
T3 construct: gene MYLK3

MLK1 = system: T4, MLK1
T4 construct: gene MAP3K9

MLK2 = system: T5, MLK2
T5 construct: gene MAP3K10

MLK3 = system: T6, MLK3
T6 construct: gene MAP3K11
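Note: KINOMEscan scanMAX binding as percent activity remaining versus control; lower means stronger binding.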

Row | Compound | Percent Control (MET(Y1235D)) | Percent Control (MET) | Percent Control (MINK) | Percent Control (MKK7) | Percent Control (MKNK1) | Percent Control (MKNK2) | Percent Control (MLCK) | Percent Control (MLK1) | Percent Control (MLK2) | Percent Control (MLK3)
1 | CC1=C(C(=O)Nc2ccc3[nH]ncc3c2)C(c2ccc(Cl)c(Cl)c2)CC(=O)N1 (stereo not drawn) [GSK299115A] | 97% | 97% | 69% | 90% | 81% | 66% | 99% | 70% | 86% | 97%
2 | COc1ccc(COc2ccc(Cc3cnc(N)nc3N)cc2OC)cc1 [GW632580X] | 100% | 95% | 85% | 80% | 76% | 100% | 100% | 85% | 53% | 90%
3 | NS(=O)(=O)c1ccc(N/N=C2\C(=O)Nc3ccc(-c4cnco4)cc32)cc1 [GW276655] | 100% | 94% | 3.8% | 93% | 93% | 71% | 19% | 73% | 64% | 96%
4 | C[C@@H](Oc1cc(-n2cnc3ccc(OC4CCN(C)CC4)cc32)sc1C(N)=O)c1ccccc1Cl [GSK579289A] | 98% | 58% | 75% | 78% | 71% | 60% | 72% | 39% | 86% | 100%
5 | COc1cc(C=NNc2ncnc3c2cnn3-c2ccccc2)ccc1O [GW513184X] | 57% | 36% | 48% | 100% | 100% | 50% | 98% | 48% | 83% | 50%
6 | O=C(Nc1n[nH]c2nc(-c3ccc(O)cc3)c(Br)cc12)C1CC1 [SB-725317] | 100% | 100% | 42% | 100% | 49% | 90% | 67% | 100% | 100% | 100%
7 | Cl.O=C(Nc1ccc(Oc2ccc3[nH]c(NC(=O)c4ccco4)nc3c2)cc1)Nc1cc(C(F)(F)F)ccc1F [GW683134A] | 6.6% | 17% | 99% | 100% | 48% | 12% | 100% | 64% | 82% | 67%
8 | COC(=O)Nc1nc2ccc(Oc3ccc(NC(=O)Nc4cc(C(F)(F)F)ccc4F)cc3)cc2s1.Cl [GW693917A] | 6.6% | 33% | 79% | 97% | 45% | 31% | 99% | 97% | 85% | 100%
9 | Cl.O=C(Nc1ccc(Oc2ccc3[nH]c(NC(=O)c4ccccc4)nc3c2)cc1)Nc1cc(C(F)(F)F)ccc1F [GW709042A] | 59% | 64% | 93% | 100% | 64% | 26% | 100% | 100% | 47% | 73%
10 | COc1cc(/C=N/Nc2ncnc3[nH]ncc23)ccc1O [GW578748X] | 83% | 100% | 39% | 100% | 78% | 38% | 90% | 66% | 51% | 43%
11 | Cl.c1ccc(Cc2nc3ccc(Nc4ncnc5ccccc45)cc3[nH]2)cc1 [GR269666A] | 91% | 100% | 92% | 100% | 86% | 100% | 100% | 100% | 100% | 91%
12 | COc1cccc(-n2ncc3c(N/N=C/c4ccncc4)ncnc32)c1 [GW784752X] | 94% | 91% | 67% | 100% | 47% | 59% | 98% | 100% | 73% | 100%
13 | NS(=O)(=O)c1ccc(N/N=C2\C(=O)Nc3ccc(C(=O)NCCc4c[nH]cn4)cc32)cc1 [GW300660X] | 100% | 100% | 43% | 100% | 100% | 100% | 100% | 100% | 100% | 100%
14 | COc1cc(C)c(N(C)C(=O)CN(C)C)cc1Nc1nc(Nc2cccc(F)c2C(N)=O)c2cc[nH]c2n1 [GSK2219385] | 99% | 65% | 86% | 97% | 75% | 98% | 78% | 55% | 100% | 100%
15 | CCS(=O)(=O)c1ccc(OC)c(Nc2ncc(-c3cccc(OC)c3)o2)c1 [GW580509X] | 100% | 100% | 70% | 100% | 100% | 94% | 100% | 100% | 100% | 96%
